Assay outcomes deposited in PubChem by National Center for Advancing Translational Sciences (NCATS).
This is a sample that favours compounds with a hit; in the whole collection about 0.65% have one here.
SARS PLP yeast: qHTS of Yeast-based Assay for SARS-CoV PLP. S. cerevisiae expressing SARS-CoV PLpro, growth rescue. AID 485353, 2010. Potency, µM (top dose mostly 32.9 µM), for the others: top-dose activity, positive = growth rescue, most hits filed as activators. 330,000 compounds, 0.19% hits; note: 0% is about no effect; nearly all actives have a fitted effect of over 55% in size
NS1 function inh: qHTS Assay for Inhibitors of Influenza NS1 Protein Function. Potency, µM (titrated, usually from 46.1 µM), inactives show at the highest dose activity, positive = more growth. 270,000 compounds, 0.4% hits. AID 2326, 2010; note: actives are rising curves; nearly all actives have a fitted effect of over 50% in size
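In this qHTS, NS1 from influenza A is expressed in budding yeast, where it slows growth. Cells are switched from glucose to 2% galactose medium (pH 6.0, -URA), treated with compound, and growth recovery is read at OD600.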
AMA1-RON2 inh: qHTS for Inhibitors of AMA1-RON; Towards Development of Antimalarial Drug Lead: Primary Screen; AlphaScreen AMA1-biotinylated RON2 peptide binding; Potency, µM (series often up to 58.2 µM), inactives show at the highest dose activity change, negative = inhibition, usual class: inhibitors; 360,000 compounds, 0.2% hits; AID 720542, 2013; active = well fitted inhibition curve with a large enough effect; inconclusive = small, poorly fitted or top-dose-only effect; inactive = no such curve, though single readings can be large or run the other way;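 note: 0% = vehicle wells and -100% = peptide control; nearly all actives have a fitted effect of over 45% in size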
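AMA1 (3D7) with his tag at 25 nM final met compounds first, then biotinylated RON2 peptide at 25 nM; detection used donor plus acceptor beads, 10 µg/mL apiece, read by AlphaScreen after 30 min at room temperature.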
* hit, by the source's call; ? = inconclusive; · = no result given; [ ] = dose if it differs, or a comment. Unless noted, calls come from the whole dose curve. Potency is the fitted concentration of half-maximal effect.

SMILES | SARS PLP yeast | NS1 function inh | AMA1-RON2 inh
CCN(CC)c1ccc(C(=C2C=CC(=[N+](CC)CC)C=C2)c2ccc(N(CC)CC)cc2)cc1 | · | · | 2.24µM*
CC(N=C1NS(=O)(=O)c2ccccc21)C(=O)NCc1ccncc1 (configuration not stated) | -3.4% | · | 11.1%
O=C(CSc1ccccc1)N1CCN(S(=O)(=O)c2ccccc2)CC1 | -0.5% | 3.0% | 17.6%
O=C(O)c1ccc(N2C(=O)/C(=C/C=C/c3ccccc3)SC2=S)cc1 | 0.0% | 6.9% | 7.4%
O=C(/C=C/c1ccccc1)c1cc(Br)ccc(=O)c1O | 22.4µM* | -181.0% | -15.1%
O=C(NN1C(=O)/C(=C/C=C/c2ccco2)SC1=S)c1ccncc1 | 0.7% | 13.8% | 5.62µM*
Cc1ccc(C)n1NC(=O)c1ccccc1 | -1.3% | 17.8% | -13.1%
Cc1ccc(SC2=C(N(C)C)C(=O)c3ccccc3C2=O)cc1 | · | · | 8.91µM*
N#CC1=C(N)N(c2ccc(F)cc2)C2=C(C1c1ccc(O)cc1)S(=O)(=O)CC2 (configuration not stated) | 1.5% | · | 7.6%
COc1cccc(-c2nc(N3CCCC3)c3ccccc3n2)c1O | 0.1% | -3.6% | 11.2%
CCN(CC)c1ccccc1 | 2.3% | · | 7.6%
CCOC(=O)c1sc(NC(=O)C2CC(=O)N(c3ccc(OC)cc3)C2)nc1C (configuration not stated) | -2.6% | 14.8% | 0.7%
COC(=O)C1=C(C(=O)OC)C2C=CC1C1C(OC(C)=O)C(OC(C)=O)C21 (configuration not stated) | · | · | -2.0%
Nc1c(C(=O)O)ccc2c1C(=O)c1ccccc1C2=O | -11.2% | · | -20.2%
CC#C[C@]1(O)CC[C@H]2C3CCC4=CC(=O)CCC4=C3[C@@H](c3ccc(N(C)C)cc3)C[C@@]21C (some centres not stated) | · | -39.3% | ·
CCOC(=O)N1CCN(C(=O)CC(=O)Nc2ccc3nc4n(c(=O)c3c2)CCCCC4)CC1 | -3.0% | -3.4% | -1.0%
Cc1cc(C)cc(NC(=S)/N=C(\N)Nc2nc(C)c3ccccc3n2)c1 | ? | 21.5% | 8.1%
O=C(O)c1ccc2c(c1)[C@@H]1C=CC[C@@H]1[C@H](c1ccccn1)N2 | · | · | 12.6µM*
O=C(O)c1ccc(S(=O)(=O)N[C@H](Cc2ccc(C(F)(F)F)cc2)C(=O)O)cc1 | 2.82µM* | · | ·
Nc1cc(C(=O)O)c(N)c2c1C(=O)c1ccccc1C2=O | -6.3% | -33.8% | 17.8µM*
COc1cccc(NC(=O)C2(C)CCN2Cc2ccc(SC)cc2)c1 (configuration not stated) | · | · | -8.7%
COC(=O)C1=C(c2cccc(OCc3ccccc3)c2)C[C@@H]2CC[C@H]1N2C(=O)NCc1ccc(N(C)C)cc1 | 3.9% | · | 11.2µM*
[O-][n+]1c2ccccc2c2n1CCN=C2c1ccc(Cl)cc1 | -0.9% | · | -1.0%
COc1ccc(/C=C/C(=O)Nc2cccc(N3CCOCC3)c2)cc1OC | 0.2% | -1.2% | -3.5%
COc1ccc(/C=C/C2=CC(C)(C)NC(=S)N2)cc1 | 0.5% | · | 35.4%
SMILES | SARS PLP yeast | NS1 function inh | AMA1-RON2 inh
CN(C)c1ccc(C2CNC(c3ccc(Cl)c([N+](=O)[O-])c3)c3[nH]c4ccccc4c32)cc1 (configuration not stated) | -1.2% | -52.0% | 20µM*
COc1cccc(NC(=O)COC(=O)c2ccccc2F)c1 | -2.6% | 6.0% | -0.9%
Cc1ccc(SCc2c(C(=O)N/N=C/c3ccco3)nnn2-c2nonc2N)cc1 | · | · | 11.5%
COc1ccc(NC(=O)CN(C)C(=O)c2ccc(C)c(S(=O)(=O)N3CCCCC3)c2)cc1 | · | · | 78.8%
COc1ccc(CCNC(=O)c2nnn(CC(=O)Nc3ccc(C)cc3C)c2N)cc1OC | -4.2% | -10.0% | -1.5%
COc1ccc(C(c2nnnn2-c2c(C)cccc2C)N2CCN(C/C=C/c3ccccc3)CC2)cc1 (configuration not stated) | · | · | -19.2%
COc1ccc(OC)c(CNc2ncc(-c3cccc([N+](=O)[O-])c3)n2C)c1 | -5.6% | 11.8% | 14.1µM*
Cc1noc(C)c1COc1ccc(C(=O)Nc2ncccc2O)cc1 | 0.0% | · | 17.7%
Cc1cc(N2C(=O)C(O)=C(C(=O)c3cc4ccccc4o3)C2c2cccs2)no1 (configuration not stated) | -2.2% | -1.4% | -1.5%
Cc1ccc(C)c(S(=O)(=O)Nc2ccc(S(=O)(=O)Nc3ncccn3)cc2)c1 | 7.6% | · | -7.6%
Cc1nc(-c2nnc(SCC(=O)Nc3ccc(C(F)(F)F)cc3)n2C)cs1 | 1.3% | 1.7% | 12.0%
CCN(C[C@H]1N[C@@](CC)(C(=O)OC)[C@H]2C(=O)N(C)C(=O)[C@@H]12)C(=O)C1CCCCC1 | -1.4% | · | 4.8%
CCc1nnc(NS(=O)(=O)c2ccc(NC(=O)c3cc(Cl)ccc3Cl)cc2)s1 | -0.7% | 10.9% | -16.4%
N#CC1=C2SCN(c3ccccc3)CN2C(=O)CC1c1c(Cl)cccc1Cl (configuration not stated) | 3.2% | 11.2µM* | 8.2%
Cc1ccc(S(=O)(=O)Nc2cccc(-c3ccc(N4CCCCCC4)nn3)c2)cc1C | 2.6% | 4.0% | 6.1%
O=C1C2C3C=CC(CC3)C2C(=O)N1/N=C/c1ccccc1O (configuration not stated) | 5.62µM* | -13.6% | 99.4%
CCOc1ccc(/C(C)=N\NC(=O)Cc2ccccc2)cc1 | 12.9% | -9.1% | 11.9%
COC(=O)C1CCN(C2=C(NS(=O)(=O)c3ccc(Cl)cc3)C(=O)c3ccccc3C2=O)CC1 | -5.2% | 1.9% | 20µM*
CN1C[C@H](CO)C=C2c3cccc4[nH]cc(c34)C[C@H]21 | -0.2% | 11.9% | 24.9%
CN(C)c1ccc(-c2csc(C(O)c3ccccc3)n2)cc1 (configuration not stated) | · | · | 25.1µM*
CCOC(=O)C1=C(C)N(CCCC(=O)O)C(=O)NC1c1ccccc1Cl (configuration not stated) | · | · | 13.7%
Cc1ccc(-n2c(C)cc(/C=N/NC(=O)c3ccncc3)c2C)cc1 | 2.1% | 9.5% | 14.5%
O=C(CCl)Nc1ccccc1Sc1ccccc1 | 12.6µM* | -8.1% | -15.9%
CCCn1c(SCC(=O)Nc2ccc3c(c2)OCCO3)n[nH]c1=O | -0.9% | · | -5.4%
CCCCCc1cc(=O)oc2c(C(CCN3CCCC3)c3ccc(N(C)C)cc3)c(OC)cc(OC)c12 (configuration not stated) | -0.1% | -1.1% | 8.91µM*
SMILES | SARS PLP yeast | NS1 function inh | AMA1-RON2 inh
CC(=O)Nc1ccc(NC(=O)CC(C)n2ccnc2)cc1 (configuration not stated) | -1.3% | -2.5% | 0.7%
CCN(CC)C(=O)CC(c1ccc(N(C)C)cc1)c1c(OC)cc(OC)c2c(-c3ccccc3)cc(=O)oc12 (configuration not stated) | -3.4% | -32.5% | 22.4µM*
CC1CCC(NC(=O)C2CC(=O)N(c3ccc(Cl)cc3)C2)CC1 (configuration not stated) | 1.1% | 12.8% | -6.6%
CCN(CC)c1ccc(N=Cc2ccccc2[N+](=O)[O-])cc1 | 13.9% | -2.7% | 17.8µM*
O=C(N/N=C/c1cc(Br)ccc1O)c1ccncc1 | -0.6% | -72.8% | -76.7%
Cn1c(-c2cccc([N+](=O)[O-])c2)cnc1NCc1cccc([N+](=O)[O-])c1 | 0.6% | -0.1% | ?
COc1ccc(-c2c(C)nc(N)nc2-c2ccc(OC)cc2O)cc1 | -1.0% | -4.3% | 28.3%
C=CCn1c(=NC(=O)c2cc(-c3cccs3)nc3ccccc23)sc2cc(S(N)(=O)=O)ccc21 | 4.5% | ? | 9.6%
Cn1c(SCC(=O)O)nnc1-c1cccc(NC(=O)c2cccc3ccccc23)c1 | -0.1% | 3.4% | -10.3%
